{"source": "the antibiotic and cytotoxicity screens of Wong et al. (2023)", "note": "About 1,500 (3.8%) of roughly 39,000 compounds were called active. The list comes from a sample in which actives are over-represented; it also holds similar structures and randomly drawn compounds."}
{"system": "HSkMC (human skeletal muscle cells)", "assay": "cytotoxicity call (relative viability < 0.9)", "conditions": "10 µM"}
{"smiles": "COc1ccc([Si](C)(C)[C@H]2[C@H](CC(=O)N3Cc4ccccc4C[C@H]3CO)O[C@@]3(C(=O)N(Cc4cccc(N5CCC5=O)c4)c4ccccc43)[C@@H]2C)cc1", "cytotoxicity call": "inactive"}
{"smiles": "C[C@@H]1CN([C@H](C)CO)C(=O)c2cc(NC(=O)Nc3ccc(C(F)(F)F)cc3)ccc2O[C@H]1CN(C)Cc1ccc(C(F)(F)F)cc1", "cytotoxicity call": "active"}
{"smiles": "COc1ccc(NC(=O)Nc2ccc3c(c2)C(=O)N([C@H](C)CO)C[C@@H](C)[C@H](CN(C)Cc2ccc(Cl)c(Cl)c2)OCCCC[C@H](C)O3)cc1", "cytotoxicity call": "active"}
{"smiles": "Nc1nc(=O)n([C@@H]2CS[C@H](CO)O2)cc1F", "cytotoxicity call": "inactive"}
{"smiles": "COc1ccc(S(=O)(=O)Nc2cccc3c2O[C@@H](CN(C)S(=O)(=O)c2cccs2)[C@@H](C)CN([C@@H](C)CO)C3=O)cc1", "cytotoxicity call": "inactive"}
{"smiles": "C[C@@H]1CN([C@@H](C)CO)C(=O)c2cccc(NC(=O)Nc3ccc(C(F)(F)F)cc3)c2O[C@H]1CN(C)C(=O)Nc1ccc(C(F)(F)F)cc1", "cytotoxicity call": "inactive"}
{"smiles": "C[C@H](CO)N1C[C@H](C)[C@@H](CN(C)Cc2cccc(C(F)(F)F)c2)OCc2ccccc2-c2c(n(C)c3ccccc23)C1=O", "cytotoxicity call": "inactive"}
{"smiles": "C[C@H](CO)N1C[C@H](C)[C@@H](CN(C)Cc2ccc(Cl)c(Cl)c2)Oc2ccc(NS(=O)(=O)c3cccs3)cc2CC1=O", "cytotoxicity call": "inactive"}
{"smiles": "C[C@H]1CN([C@@H](C)CO)C(=O)Cc2cc(NC(=O)Nc3ccc(C(F)(F)F)cc3)ccc2O[C@H]1CN(C)C(=O)Nc1cccc2ccccc12", "cytotoxicity call": "inactive"}
{"smiles": "C[C@@H]1CN([C@@H](C)CO)C(=O)Cc2cc(NC(=O)CCC(F)(F)F)ccc2O[C@H]1CN(C)Cc1ccc(Cl)c(Cl)c1", "cytotoxicity call": "active"}
{"smiles": "COC1=C(OC)C(=O)C(CCCCCCCCCC[P+](c2ccccc2)(c2ccccc2)c2ccccc2)=C(C)C1=O", "cytotoxicity call": "active"}
{"smiles": "C[C@@H]1CN([C@@H](C)CO)C(=O)c2c(c3ccccc3n2C)-c2ccccc2CO[C@H]1CN(C)Cc1cccc(C(F)(F)F)c1", "cytotoxicity call": "inactive"}
{"smiles": "Cc1ccc([C@@H]2CC(=O)N[C@@H]2C(N)=O)cc1", "cytotoxicity call": "inactive"}
{"smiles": "C[C@H](CO)N1C[C@H](C)[C@H](CN(C)Cc2ccc(C(=O)O)cc2)OCCCC[C@H](C)Oc2ccc(NC(=O)C3CCCCC3)cc2C1=O", "cytotoxicity call": "inactive"}
{"smiles": "C[C@@H]1CN([C@@H](C)CO)C(=O)c2cc(NC(=O)Cc3ccccc3)ccc2O[C@@H](C)CCCCO[C@@H]1CN(C)C(=O)Nc1ccccc1", "cytotoxicity call": "inactive"}
{"smiles": "C[C@@H]1CN([C@@H](C)CO)C(=O)c2cc(NC(=O)Nc3ccc(C(F)(F)F)cc3)ccc2O[C@H]1CN(C)S(=O)(=O)c1ccc(F)cc1", "cytotoxicity call": "inactive"}
{"smiles": "O=C(NCCN1CCCC1)[C@H]1[C@H](CO)[C@H]2Cn3c(cccc3=O)[C@@H]1N2C(=O)c1ccccc1", "cytotoxicity call": "inactive"}
{"smiles": "C[C@H](CO)N1C[C@H](C)[C@@H](CN(C)C(=O)Nc2cccc3ccccc23)Oc2ccc(NS(=O)(=O)c3ccc(F)cc3)cc2CC1=O", "cytotoxicity call": "inactive"}
{"smiles": "C[C@H]1CCCCO[C@@H](CN(C)S(=O)(=O)c2cccs2)[C@@H](C)CN([C@@H](C)CO)C(=O)c2cc(NC(=O)C3CCCCC3)ccc2O1", "cytotoxicity call": "inactive"}
{"smiles": "COc1ccccc1S(=O)(=O)N[C@H]1C=C[C@H](CC(=O)N2CCN(C)CC2)O[C@@H]1CO", "cytotoxicity call": "inactive"}
{"smiles": "C[C@@H]1CN([C@@H](C)CO)C(=O)c2cc(NC(=O)CCC(F)(F)F)ccc2O[C@@H](C)CCCCO[C@@H]1CN(C)C(=O)Nc1ccc(C(F)(F)F)cc1", "cytotoxicity call": "inactive"}
{"smiles": "C[N+](C)(CCOc1ccccc1)Cc1ccccc1.O=C([O-])c1cc2ccccc2cc1O", "cytotoxicity call": "inactive"}
{"smiles": "C[C@H](CO)N1C[C@H](C)[C@H](CN(C)C(=O)Cc2ccccc2)OCCCC[C@H](C)Oc2ccc(NC(=O)Nc3ccc4c(c3)OCO4)cc2C1=O", "cytotoxicity call": "inactive"}
{"smiles": "C[C@@H]1CN([C@H](C)CO)C(=O)c2cc(NC(=O)Nc3ccc(F)cc3)ccc2O[C@H]1CN(C)Cc1ccc(C(F)(F)F)cc1", "cytotoxicity call": "active"}
{"smiles": "COCCOC(=O)N1C(=O)[C@@]2(c3cc(C#CC4(O)CCCCCC4)ccc31)[C@H](C(=O)N1CCCCCCC1)[C@H]1C(=O)O[C@H](c3ccccc3)[C@H](c3ccccc3)N1[C@@H]2c1ccc(OCCO)cc1", "cytotoxicity call": "inactive"}
{"smiles": "C[C@@H]1CN([C@H](C)CO)C(=O)c2cc(NC(=O)CCCCCC(=O)Nc3ccccc3N)ccc2O[C@@H]1CN(C)C(=O)Nc1ccccc1", "cytotoxicity call": "inactive"}
{"smiles": "C[C@@H]1CN([C@H](C)CO)C(=O)Cc2cc(NC(=O)CCN3CCOCC3)ccc2O[C@H]1CN(C)S(=O)(=O)c1ccc(Cl)cc1", "cytotoxicity call": "inactive"}
{"smiles": "COc1ccc(CNC(=O)C[C@@H]2C[C@@H]3c4cc(NS(=O)(=O)c5ccc(F)cc5)ccc4O[C@@H]3[C@H](CO)O2)cc1", "cytotoxicity call": "inactive"}
{"smiles": "C[C@H]1CN([C@@H](C)CO)C(=O)c2cc(NC(=O)Nc3ccc(C(F)(F)F)cc3)ccc2O[C@@H]1CN(C)Cc1ccc(C(=O)Nc2ccccc2N)cc1", "cytotoxicity call": "inactive"}
{"smiles": "Cc1noc(C)c1S(=O)(=O)Nc1ccc2c(c1)CC(=O)N([C@@H](C)CO)C[C@@H](C)[C@@H](CN(C)Cc1ccc(-c3ccccc3)cc1)O2", "cytotoxicity call": "inactive"}
{"smiles": "CN1CCN(S(C)(=O)=O)CC1", "cytotoxicity call": "inactive"}
{"smiles": "CCCCCCc1nc(-c2ccc(-c3ccc(Cl)c(Cl)c3)o2)cc2c1[Si](C(C)C)(C(C)C)OC2", "cytotoxicity call": "active"}
{"smiles": "COC1(NC(=O)C(C(=O)[O-])c2ccc(O)cc2)C(=O)N2C(C(=O)[O-])=C(CSc3nnnn3C)COC21.[Na+].[Na+]", "note": "(centres undefined)", "cytotoxicity call": "inactive"}
{"smiles": "COc1ccc(S(=O)(=O)N(C)C[C@@H]2Oc3ccc(NC(=O)c4ccncc4)cc3C(=O)N([C@@H](C)CO)C[C@H]2C)cc1", "cytotoxicity call": "inactive"}
{"smiles": "CO[C@@H]1CN(C)C(=O)c2cc(NS(=O)(=O)c3ccccc3C)ccc2OC[C@H](C)N(S(C)(=O)=O)C[C@H]1C", "cytotoxicity call": "inactive"}
{"smiles": "O=C([C@H]1[C@H](CO)[C@H]2Cn3c(cccc3=O)[C@H]2N1C(=O)C1CCCC1)N1CCOCC1", "cytotoxicity call": "inactive"}
{"smiles": "Cc1ccc(S(=O)(=O)Nc2ccc3c(c2)C(=O)N([C@H](C)CO)C[C@@H](C)[C@@H](CN(C)C(=O)C2CCCCC2)OCCCC[C@H](C)O3)cc1", "cytotoxicity call": "inactive"}
{"smiles": "COc1ccc(CN(CCN(C)C)c2ncccn2)cc1.Cl", "cytotoxicity call": "inactive"}
{"smiles": "COc1ccc(NC(=O)Nc2cccc3c2O[C@@H](CN(C)Cc2ccc(Oc4ccccc4)cc2)[C@H](C)CN([C@H](C)CO)C3=O)cc1", "cytotoxicity call": "inactive"}
{"smiles": "NC(=O)NCC#Cc1ccc2c(c1)[C@]1(C(=O)N2)[C@H](c2ccc(OCCO)cc2)N2[C@H](c3ccccc3)[C@H](c3ccccc3)OC(=O)[C@H]2[C@@H]1C(N)=O", "cytotoxicity call": "inactive"}
{"smiles": "C[C@H]1CN([C@@H](C)CO)C(=O)c2c(c3ccccc3n2C)-c2ccccc2CO[C@H]1CN(C)C(=O)Nc1ccc(-c2ccccc2)cc1", "cytotoxicity call": "inactive"}
{"smiles": "COc1ccc(-c2ccccc2)cc1NC(=O)c1ccc2nc(C)c(N(C)C(=O)CCc3ccccc3)n2c1", "cytotoxicity call": "inactive"}
{"smiles": "CO[C@@]1(NC(=O)[C@@H](C(=O)O)c2ccc(O)cc2)C(=O)N2C(C(=O)O)=C(CSc3nnnn3C)CO[C@@H]21", "cytotoxicity call": "inactive"}
{"smiles": "CC(C)N1C[C@H](C)[C@@H](CN(C)Cc2ccc(Cl)c(Cl)c2)Oc2c(C(=O)Nc3ccncc3)cccc2C1=O", "cytotoxicity call": "inactive"}
{"smiles": "CC(C)NC(=O)N(C)C[C@@H]1Oc2ccc(NC(=O)CCCN(C)C)cc2CC(=O)N([C@H](C)CO)C[C@@H]1C", "cytotoxicity call": "inactive"}
{"smiles": "C[C@H](CO)N1C[C@H](C)[C@H](CN(C)C(=O)Nc2ccc(C(F)(F)F)cc2)Oc2c(NC(=O)Nc3ccc(C(F)(F)F)cc3)cccc2C1=O", "cytotoxicity call": "active"}
{"smiles": "C[C@@H]1CN([C@H](C)CO)C(=O)Cc2cc(NC(=O)CCCCCC(=O)Nc3ccccc3N)ccc2O[C@H]1CN(C)Cc1ccc(-c2ccccc2)cc1", "cytotoxicity call": "inactive"}
{"smiles": "Cc1ccc(S(=O)(=O)Nc2ccc3c(c2)C(=O)N([C@H](C)CO)C[C@@H](C)[C@H](CN(C)Cc2ccc(Cl)c(Cl)c2)OCCCC[C@@H](C)O3)cc1", "cytotoxicity call": "inactive"}
{"smiles": "C[C@@H]1CCCCO[C@H](CN(C)Cc2ccncc2)[C@@H](C)CN([C@H](C)CO)C(=O)c2cc(NS(C)(=O)=O)ccc2O1", "cytotoxicity call": "inactive"}
{"smiles": "Cc1ccc(S(=O)(=O)Nc2ccc3c(c2)C(=O)N([C@H](C)CO)C[C@@H](C)[C@@H](CN(C)S(C)(=O)=O)O3)cc1", "cytotoxicity call": "inactive"}
{"smiles": "C[C@H]1CN([C@@H](C)CO)C(=O)c2cc(NC(=O)CCCCCC(=O)Nc3ccccc3N)ccc2O[C@@H]1CN(C)S(C)(=O)=O", "cytotoxicity call": "inactive"}
{"smiles": "C[C@@H]1CN([C@@H](C)CO)C(=O)c2cccc(NC(=O)c3ccc(-c4nccs4)cc3)c2O[C@H]1CN(C)Cc1ccc(Oc2ccccc2)cc1", "cytotoxicity call": "inactive"}
{"smiles": "C[C@H](CO)N1C[C@H](C)[C@H](CN(C)C(=O)Nc2ccc(C(F)(F)F)cc2)Oc2c(NC(=O)Nc3ccccc3)cccc2C1=O", "cytotoxicity call": "inactive"}
{"smiles": "COc1cc(N2CCC(N)CC2)ccc1Nc1ncc(Cl)c(-c2c[nH]c3ccccc23)n1", "cytotoxicity call": "active"}
{"smiles": "C[C@@H]1CCCCO[C@@H](CN(C)Cc2ccc(Cl)c(Cl)c2)[C@@H](C)CN([C@@H](C)CO)C(=O)c2cc(NC(=O)NC3CCCCC3)ccc2O1", "cytotoxicity call": "inactive"}
{"smiles": "O=C(C[C@@H]1C[C@@H]2c3cc(NS(=O)(=O)c4ccccc4)ccc3O[C@@H]2[C@H](CO)O1)NCC(F)(F)F", "cytotoxicity call": "inactive"}
{"smiles": "C[C@@H]1CCCCO[C@@H](CN(C)S(C)(=O)=O)[C@@H](C)CN([C@H](C)CO)C(=O)c2cc(NC(=O)CCCN(C)C)ccc2O1", "cytotoxicity call": "inactive"}
{"smiles": "COc1ccc([Si](C)(C)[C@@H]2[C@@H](CCn3cc([C@H](O)c4ccccc4)nn3)O[C@]3(C(=O)N(C)c4c(Br)cc(C)cc43)[C@H]2C)cc1", "cytotoxicity call": "active"}
{"smiles": "C[C@H]1CN([C@@H](C)CO)C(=O)Cc2cc(NC(=O)CCCCCC(=O)Nc3ccccc3N)ccc2O[C@H]1CN(C)Cc1ccc(-c2ccccc2)cc1", "cytotoxicity call": "inactive"}
{"smiles": "C[C@H](CO)N1C[C@H](C)[C@@H](CN(C)Cc2ccc(Oc3ccccc3)cc2)Oc2cc(-c3ccncc3)ccc2S1(=O)=O", "cytotoxicity call": "inactive"}
{"smiles": "COc1ccc(NC(=O)Nc2ccc3c(c2)[C@@H]2C[C@@H](CC(=O)NCc4ccncc4)O[C@H](CO)[C@@H]2O3)cc1", "cytotoxicity call": "inactive"}
